According to PubChem BioAssay (NCATS):
Results filed as inconclusive are left out. Calls of active or inactive are those of the source. Calls come from the whole dose curve; as a rule, active = well fitted curve in the direction sought with a large enough effect; inconclusive = small, poorly fitted or top-dose-only effect, or another doubt; inactive = no such curve, though single readings can be large; an effect the other way counts as inactive or inconclusive.

Key:
[1] = Quantitative High-Throughput drug screen in 47 multiple myeloma cell lines against the NCATS MIPE library collection: Karpas25_ECACC cell viability assay (AID 1918968; note: nearly all actives have a fitted effect of over 35% in size; note: potency is the fitted concentration of half-maximal effect)
Outline: (§1)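 Myeloma cells (500 per well) were exposed to MIPE 4.0 compounds by pin transfer and incubated 48 hours at 37C, 5% CO2. Viability was read as ATP by CellTiter-Glo luminescence, normalised to DMSO (100%) and media-only (0%) wells.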

[2] = Quantitative High-Throughput drug screen in 47 multiple myeloma cell lines against the NCATS MIPE library collection: KMS27_JCRB cell viability assay (AID 1918970); note: nearly all actives have a fitted effect of over 30% in size; note: potency is the fitted concentration of half-maximal effect
Outline: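 Luminescent ATP read-out (CellTiter-Glo, 5 min at room temperature) after 48 h compound exposure of 500 KMS27_JCRB cells per well; DMSO wells define full viability and media-only wells zero.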

[3] = Quantitative High-Throughput drug screen in 47 multiple myeloma cell lines against the NCATS MIPE library collection: KMS12PE_JCRB cell viability assay (AID 1918972); note: nearly all actives have a fitted effect of over 30% in size; note: potency is the fitted concentration of half-maximal effect
Outline: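 Relative luminescence from CellTiter-Glo served as the viability signal, referenced to DMSO-treated (100%) and cell-free medium (0%) controls. Treatment lasted 48 hours at 37C with 500 cells per well.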

[4] = Quantitative High-Throughput drug screen in 47 multiple myeloma cell lines against the NCATS MIPE library collection: KMS20_JCRB cell viability assay (AID 1918973); note: nearly all actives have a fitted effect of over 45% in size; note: potency is the fitted concentration of half-maximal effect
Outline: as §1

[5] = Quantitative High-Throughput drug screen in 47 multiple myeloma cell lines against the NCATS MIPE library collection: KMS26_JCRB cell viability assay (AID 1918975); note: nearly all actives have a fitted effect of over 45% in size; note: potency is the fitted concentration of half-maximal effect
Outline: (§2)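 Approved and investigational drugs from MIPE 4.0 were added by pin tool to 500 cells per well. After 48 hours at 37C, ATP-based CellTiter-Glo luminescence indicated remaining viability.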

[6] = Quantitative High-Throughput drug screen in 47 multiple myeloma cell lines against the NCATS MIPE library collection: MOLP8_DSMZ cell viability assay (AID 1918977); note: nearly all actives have a fitted effect of over 45% in size
Outline: (§3)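 Readout: median RLU from CellTiter-Glo after 5 min at room temperature. Preceding step was 48 h drug treatment of 500 cells/well at 37 °C, 5% CO2, with DMSO-only and media-only control wells.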

[7] = Quantitative High-Throughput drug screen in 47 multiple myeloma cell lines against the NCATS MIPE library collection: NCIH929_DSMZ cell viability assay (AID 1918978); note: nearly all actives have a fitted effect of over 35% in size; note: potency is the fitted concentration of half-maximal effect
Outline: as §3

[8] = Quantitative High-Throughput drug screen in 47 multiple myeloma cell lines against the NCATS MIPE library collection: MM1S_ATCC cell viability assay (AID 1918980); note: nearly all actives have a fitted effect of over 45% in size; note: potency is the fitted concentration of half-maximal effect
Outline: as §3

[9] = Quantitative High-Throughput drug screen in 47 multiple myeloma cell lines against the NCATS MIPE library collection: KMS28PE_JCRB cell viability assay (AID 1918983); note: nearly all actives have a fitted effect of over 35% in size; note: potency is the fitted concentration of half-maximal effect
Outline: as §3

[10] = Quantitative High-Throughput drug screen in 47 multiple myeloma cell lines against the NCATS MIPE library collection: L363_DSMZ cell viability assay (AID 1918984); note: nearly all actives have a fitted effect of over 40% in size; note: potency is the fitted concentration of half-maximal effect
Outline: as §3

[11] = Quantitative High-Throughput drug screen in 47 multiple myeloma cell lines against the NCATS MIPE library collection: KMS12BM_JCRB cell viability assay (AID 1918971); note: nearly all actives have a fitted effect of over 35% in size; note: potency is the fitted concentration of half-maximal effect
Outline: as §2

[12] = Quantitative High-Throughput drug screen in 47 multiple myeloma cell lines against the NCATS MIPE library collection: MMM1_PLB cell viability assay (AID 1918976)
Outline: as §3

[13] = Quantitative High-Throughput drug screen in 47 multiple myeloma cell lines against the NCATS MIPE library collection: OCIMY1_PLB cell viability assay (AID 1918979); note: nearly all actives have a fitted effect of over 35% in size; note: potency is the fitted concentration of half-maximal effect
Outline: as §3

[14] = Quantitative High-Throughput drug screen in 47 multiple myeloma cell lines against the NCATS MIPE library collection: MM1R_ATCC cell viability assay (AID 1918981); note: nearly all actives have a fitted effect of over 35% in size; note: potency is the fitted concentration of half-maximal effect
Outline: as §3

[15] = Quantitative High-Throughput drug screen in 47 multiple myeloma cell lines against the NCATS MIPE library collection: OCIMY7_PLB cell viability assay (AID 1918987); note: nearly all actives have a fitted effect of over 65% in size; note: potency is the fitted concentration of half-maximal effect
Outline: as §3

[16] = Quantitative High-Throughput drug screen in 47 multiple myeloma cell lines against the NCATS MIPE library collection: KMS21BM_JCRB cell viability assay (AID 1918974); conditions: ATP luminescence, 48 h; viability: at 45.8 µM (top of the series) unless noted
Outline: as §1

[17] = Quantitative High-Throughput drug screen in 47 multiple myeloma cell lines against the NCATS MIPE library collection: LP1_DSMZ cell viability assay (AID 1918982); note: nearly all actives have a fitted effect of over 35% in size; note: potency is the fitted concentration of half-maximal effect
Outline: as §3

[18] = Quantitative High-Throughput drug screen in 47 multiple myeloma cell lines against the NCATS MIPE library collection: KMS34_JCRB cell viability assay (AID 1918985); note: nearly all actives have a fitted effect of over 40% in size; note: potency is the fitted concentration of half-maximal effect
Outline: as §3

O=c1[nH]c(-c2ccc(C(F)(F)F)cc2)nc2c1CSCC2
active: Potency [1] 18.7 µM | Potency [5] 3.72 µM | Potency [7] 18.7 µM | Potency [8] 18.7 µM
inactive: Potency [2] | Potency [3] | Potency [4] | Potency [6] | Potency [9] | Potency [10]

O=c1ncn2nc(Sc3ccc(F)cc3F)ccc2c1-c1c(Cl)cccc1Cl
active: Potency [1] 14.8 µM | Potency [2] 18.7 µM | Potency [11] 18.7 µM | Potency [12] 20.9 µM | Potency [7] 18.7 µM | Potency [14] 16.6 µM | Potency [10] 18.7 µM | Potency [15] 16.6 µM
inactive: Potency [13] | Potency [9]

Clc1ccc(Nc2nnc(Cc3ccncc3)c3ccccc23)cc1
inactive: Potency [2] | Potency [3] | Potency [13] | Potency [10]
active: Potency [11] 20.9 µM | Potency [7] 11.8 µM | Potency [8] 18.7 µM | Potency [9] 20.9 µM | Potency [15] 3.32 µM

COc1cc(Oc2ccnc3cc(OC)c(OC)cc23)ccc1NC(=O)NC(C)c1nccs1 (stereo not drawn)
active: Potency [1] 23.5 µM | Potency [2] 5.9 µM | Potency [12] 16.6 µM | Potency [14] 18.7 µM
inactive: Potency [6]

O=C(Nc1ccc(F)c(C(F)(F)F)c1)Nc1nnc(-c2ccncc2)s1
inactive: Potency [2] | Potency [16] | Potency [13] | Potency [15]
active: Potency [12] 5.26 µM | Potency [7] 2.64 µM | Potency [14] 11.8 µM | Potency [17] 3.72 µM

COCCNCCCn1c(C(=O)CF)c(-c2ccc(C)cc2)c2c(N)ncnc21
inactive: Potency [3] | Potency [5] | Potency [7] | Potency [13] | Potency [9]
active: Potency [14] 2.64 µM | Potency [17] 7.43 µM

Cc1cc([C@@H](C)Nc2ccccc2C(=O)O)c2nc(N3CCOCC3)cc(=O)n2c1
active: Potency [2] 10.8 µM | viability [16] 15.1% [at 92.2 µM] | Potency [5] 27 µM | Potency [12] 19.1 µM | Potency [13] 8.55 µM | Potency [8] 9.59 µM | Potency [14] 27 µM | Potency [18] 2.7 µM | Potency [15] 2.15 µM

Nc1ncnc2nc(-c3ccc(N4CCOCC4)nc3)cc(-c3cccc(Br)c3)c12
inactive: Potency [2] | Potency [3] | Potency [5] | Potency [13]
active: Potency [8] 23.5 µM

Nc1cccc(S(=O)(=O)N2CCCN(S(=O)(=O)c3ccc4c(c3)OCCO4)CC2)c1
inactive: Potency [2] | Potency [3] | Potency [5] | Potency [6] | Potency [18]
active: Potency [8] 14.8 µM | Potency [14] 11.8 µM | Potency [17] 16.6 µM

Cc1cc2c(F)c(Oc3ncnn4cc(OC[C@@H](C)O)c(C)c34)ccc2[nH]1
active: Potency [12] 2.09 µM | Potency [7] 18.7 µM | Potency [8] 16.6 µM | Potency [9] 20.9 µM
inactive: Potency [3] | Potency [13]

C[C@]1(c2nc3c(C(N)=O)cccc3[nH]2)CCCN1
inactive: Potency [14] | Potency [9]
active: Potency [7] 23.5 µM | Potency [8] 4.69 µM | Potency [15] 5.26 µM

CN(C(=O)c1ccc(F)cc1C(F)(F)F)C1CCN(c2nnc(-c3ccnn3C)c3ccccc23)CC1
inactive: Potency [11]
active: Potency [4] 10.5 µM | Potency [15] 0.372 µM

COc1cc2c(cc1OC)CN(CCc1ccc(NC(=O)c3cccc4c(=O)c5cccc(OC)c5[nH]c34)cc1)CC2
inactive: Potency [17]
active: Potency [8] 2.64 µM

O=C1CCc2cc(OCCCCc3nnnn3C3CCCCC3)ccc2N1
inactive: Potency [2] | Potency [3] | Potency [5] | Potency [13] | Potency [14] | Potency [17] | Potency [9] | Potency [10]

C#Cc1cccc(Nc2ncnc3cc(OCCOC)c(OCCOC)cc23)c1
active: Potency [2] 5.26 µM | Potency [11] 20.9 µM | Potency [3] 2.09 µM | Potency [12] 0.59 µM | Potency [8] 9.35 µM | Potency [10] 1.48 µM | Potency [15] 0.833 µM
inactive: Potency [13]

CN(C)C(=O)c1ccc(S(=O)(=O)c2ccc(NC(=O)[C@@](C)(O)C(F)(F)F)c(Cl)c2)cc1
active: Potency [1] 3.72 µM | Potency [2] 14.8 µM | Potency [14] 14.8 µM | Potency [10] 10.5 µM | Potency [15] 11.8 µM
inactive: Potency [6] | Potency [13]

CC[C@@H](C)[C@H](NC(=O)[C@H](CC1CCCCC1)NC(=O)c1ccno1)C(=O)N1CCC2(CCc3ccccc32)CC1
active: Potency [11] 9.35 µM | Potency [12] 11.8 µM | Potency [13] 16.6 µM | Potency [14] 13.2 µM
inactive: Potency [2] | Potency [3]

COc1ccc(-c2c(-c3ccc(O)cc3O)n[nH]c2C)cc1
active: Potency [11] 27 µM | Potency [12] 42.9 µM | Potency [14] 38.2 µM
inactive: Potency [13] | Potency [8] | Potency [9]

CCOC(=O)N[C@@H]1CC[C@@H]2[C@@H](C1)C[C@H]1C(=O)O[C@H](C)[C@H]1[C@@H]2C=Cc1ccc(-c2cccc(F)c2)cn1
active: Potency [2] 18.7 µM | Potency [11] 20.9 µM | Potency [3] 14.8 µM | Potency [14] 20.9 µM
inactive: Potency [5] | Potency [6]

N#Cc1ccc(C(c2ccc(C#N)cc2)n2cncn2)cc1
active: Potency [12] 11.8 µM | Potency [13] 3.72 µM | Potency [9] 6.62 µM
inactive: Potency [3] | Potency [4] | Potency [7]

OC[C@H](Cc1ccccc1)Nc1nc(Oc2ccc3c(c2)CCC3)nc2c1ncn2Cc1ccc(-c2ccccc2)cc1
inactive: Potency [3] | Potency [6] | Potency [14] | Potency [9]
active: Potency [18] 18.7 µM

COc1ccc2nc(S(=O)Cc3ncc(C)c(OC)c3C)[nH]c2c1 (stereo not drawn)
active: Potency [7] 10.5 µM | Potency [8] 18.7 µM | Potency [15] 16.6 µM
inactive: Potency [1] | Potency [11] | Potency [4] | Potency [5]

CCOc1cc(C(=O)Nc2ccc(Cl)c(-c3nc4ccccc4[nH]3)c2)cc(OCC)c1OCC
inactive: Potency [5] | Potency [6] | Potency [9] | Potency [18]
active: Potency [1] 10.5 µM | Potency [4] 1.48 µM | Potency [12] 20.9 µM | Potency [14] 13.2 µM | Potency [15] 0.418 µM

CCCCCCCc1ccc(CCc2cccc(O)c2C(=O)O)cc1
active: Potency [1] 20.9 µM | Potency [11] 0.332 µM | Potency [12] 14.8 µM | Potency [14] 8.33 µM
inactive: Potency [3] | Potency [13] | Potency [9] | Potency [10] | Potency [18]

Nc1nc2c(ncn2COCCO)c(=O)[nH]1
inactive: Potency [2] | Potency [4] | Potency [5] | Potency [6] | Potency [7] | Potency [9] | Potency [10] | Potency [18]

CCCC(CCC)C(=O)O
inactive: Potency [2] | Potency [11] | Potency [3] | Potency [5] | Potency [6] | Potency [7] | Potency [13] | Potency [14] | Potency [17] | Potency [9] | Potency [18]

CCOc1cc(C=C2C(=O)N(c3ccccc3)N=C2C)cc(Cl)c1OCC(=O)OC
inactive: Potency [6] | Potency [13]
active: Potency [5] 20.9 µM | Potency [8] 7.43 µM | Potency [14] 23.5 µM | Potency [9] 6.62 µM | Potency [15] 3.72 µM

Cn1c(=O)c(F)c(Nc2ccc(I)cc2F)c2c(=O)n(C[C@@H](O)CO)cnc21
active: Potency [1] 13.2 µM | Potency [2] 1.87 µM | Potency [3] 18.7 µM | Potency [4] 0.0118 µM
inactive: Potency [5] | Potency [6] | Potency [13] | Potency [14] | Potency [9] | Potency [18]

CCn1c(-c2nonc2N)nc2cnc(Oc3cccc(NC(=O)c4ccc(OCCN5CCOCC5)cc4)c3)cc21
active: Potency [2] 8.33 µM | Potency [3] 5.9 µM | Potency [12] 10.5 µM | Potency [7] 9.35 µM | Potency [8] 18.7 µM | Potency [14] 16.6 µM | Potency [10] 8.33 µM | Potency [15] 2.35 µM
